Assay [1] can be described thus: small molecules captured by biotinylated probe aFSTL3 – biochemical, small-molecule microarray, fluorescence 635/667, stem cell growth factor project, primary screen (AID 1064).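 Note: measures binding of the biotinylated anti-FSTL3 antibody to printed compounds.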 The note with it: higher = more signal.
Assay [2] in a line: binders from COS7 lysate, DM2A8 probe, primary screen, torsin A project, cell lysate, small-molecule microarray, fluorescence 635/667 (AID 1065). The note with it: higher = more signal, COS7 lysate expressing mutant human TOR1A.
The nature of assay [3]: small molecules captured by biotinylated probe aFGF2 – biochemical, small-molecule microarray, fluorescence 635/667, stem cell growth factor project, primary screen (AID 1067).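 Note: measures binding of biotinylated aFGF2 protein to printed compounds on slides; z-score merges feature fluorescence and signal-to-noise across triplicate slides.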 The note with it: higher = more signal.
The nature of assay [4]: small molecules captured by biotinylated probe aFGF10 – biochemical, small-molecule microarray, fluorescence 635/667, stem cell growth factor project, primary screen (AID 1071).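 Note: score merges 667 nm spot intensity and signal to noise from triplicate slides.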 The settings on record: higher = more signal.
The target in assay [5] is Neurogenic locus notch homolog protein 2 (Homo sapiens) (UniProt Q04721). The experiment in a line: small molecules binding Notch2 protein – biochemical, small-molecule microarray, 635 nm fluorescence, stem cell growth factors, primary screen (AID 1073). The settings on record: higher = more signal.
For assay [6], the target named is Pro-neuregulin-1, membrane-bound isoform (Homo sapiens) (UniProt Q02297). The assay can be described thus: small molecules binding neuregulin-1 protein – biochemical, small-molecule microarray, fluorescence 635/667, psychiatric disease protein project, primary screen (AID 1075).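 Note: score combines 667 nm spot fluorescence with signal to noise.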 The note with it: NRG1 binding, 635 nm fluorescence, higher = more signal.
Assay [7] concerns Neuregulin-1 EGF-like domain. The assay can be described thus: small molecules binding NRG1 EGF domain – biochemical, small-molecule microarray, 635 nm fluorescence, primary screen (AID 1081).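 Note: binding of the protein to compounds printed on small-molecule microarray slides.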 The settings on record: higher = more signal.
Assay [8] in a line: FRG1 expression reporter modulators in myotubes – cell-based, C2C12 myotubes, firefly/Renilla luciferase, luminescence, FRG1 inhibition for FSHD, primary screen (AID 1084). The note with it: FRG1 promoter luciferase, higher = more signal, called active from +8 up or from −8 down.
The nature of assay [9]: small molecules captured by biotinylated probe aFST – biochemical, small-molecule microarray, fluorescence 635/667, stem cell growth factor project, primary screen (AID 1086).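 Note: score merges 667 nm fluorescence with signal-to-noise of each printed compound spot.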 The note with it: higher = more signal.
Assay [10] can be described thus: binders of probe aHhip on microarray, primary screen, stem cell growth factor project, biochemical, small-molecule microarray, fluorescence 635/667 (AID 1087).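 Note: score merges spot fluorescence at 667nm with spot signal to noise ratio.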 The settings on record: higher = more signal.
In assay [11] the test system is PRMT1 (protein arginine N-methyltransferase 1). The experiment in a line: small molecules binding arginine methyltransferase PRMT1 – biochemical, small-molecule microarray, 635 nm fluorescence, primary screen (AID 1088).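 Note: binding of Prmt1 protein to compounds spotted on small-molecule microarray slides.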 The note with it: higher = more signal.
Assay [12] is described as follows: growth effects on S. cerevisiae YJM789 – YJM789 clinical isolate, OD600, 24 h, basal, primary screen (AID 1089).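 Note: growth of clinical yeast isolate S. cerevisiae YJM 789 seeded 1000 cells per well; test concentration not given here.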 The settings on record: higher = more signal, called active from +8 up or from −8 down.
The nature of assay [13]: S. pombe growth modifiers, basal conditions – strain 972, OD600, 24 h, no modulator, primary screen (AID 1090).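 Note: basal condition with compound alone and no growth modifier present; test concentration not given here.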 The note with it: S. pombe 972 growth, higher = more signal, called active from +8 up or from −8 down.
The nature of assay [14]: budding yeast growth modifiers under rapamycin – strain BY4716, OD600, 96 h, primary screen (AID 1091). Note: test concentration not given here. The settings on record: S. cerevisiae BY4716 + rapamycin, higher = more signal, called active from +8 up or from −8 down.
In assay [15] the target is Torsin-1A-interacting protein 2 (Homo sapiens) (UniProt Q8NFQ8). The experiment in a line: small molecules binding lysate-expressed LULL1 – cell lysate, human LULL1 lysate, 635/667 nm fluorescence, primary screen (AID 1092).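 Note: probe is lysate of COS7 cells overexpressing human LULL1; score merges per-feature 667 nm fluorescence with signal-to-noise.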 The settings on record: small-molecule microarray, hLULL1 lysate binding, 635 nm fluorescence; higher = more signal.
A short description of assay [16]: optical density change of DRC41 E. coli – strain DRC41, OD650, 24 h, E. coli filamentation project, primary screen (AID 1093).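 Note: MC1000 strain lacking acrAB efflux and sulA so SOS filamentation is blocked; test concentration not given here.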 The note with it: E. coli DRC41 growth, higher = more signal, called active from +8 up or from −8 down.
A short description of assay [17]: probe aLefty2 binding to arrayed compounds – biochemical, biotinylated probe, 635/667 nm fluorescence, primary screen (AID 1094).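 Note: score merges spot fluorescence near 667 nm with spot signal-to-noise ratio.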 The note with it: small-molecule microarray, higher = more signal.
In assay [18] the test system is Noggin (protein binding on small-molecule microarray). The experiment in a line: small molecules binding Noggin protein – biochemical, 635/667 nm fluorescence, primary screen (AID 1095).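 Note: score merges 667 nm feature fluorescence with signal to noise over triplicate slides.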 The settings on record: 635 nm fluorescence, higher = more signal.
Assay [19] concerns the target Neurogenic locus notch homolog protein 3 (Homo sapiens) (UniProt Q9UM47). The assay can be described thus: small molecules binding NOTCH3 protein – biochemical, 635/667 nm fluorescence, primary screen (AID 1096). The settings on record: small-molecule microarray, 635 nm fluorescence, higher = more signal.
Assay [20] is described as follows: probe aEGFR binding to arrayed compounds – biochemical, biotinylated probe, 635/667 nm fluorescence, primary screen (AID 1097).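 Note: probe is a biotinylated anti-EGFR antibody binding compounds printed on slides; score combines fluorescence near 667 nm and signal to noise of each spot.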 The settings on record: small-molecule microarray, higher = more signal.

Active and inactive are the calls of the source.

Chain of Pro-neuregulin-1, membrane-bound isoform (Homo sapiens) (Q02297 whole entry, looked up, the tested form may be a part, canonical isoform): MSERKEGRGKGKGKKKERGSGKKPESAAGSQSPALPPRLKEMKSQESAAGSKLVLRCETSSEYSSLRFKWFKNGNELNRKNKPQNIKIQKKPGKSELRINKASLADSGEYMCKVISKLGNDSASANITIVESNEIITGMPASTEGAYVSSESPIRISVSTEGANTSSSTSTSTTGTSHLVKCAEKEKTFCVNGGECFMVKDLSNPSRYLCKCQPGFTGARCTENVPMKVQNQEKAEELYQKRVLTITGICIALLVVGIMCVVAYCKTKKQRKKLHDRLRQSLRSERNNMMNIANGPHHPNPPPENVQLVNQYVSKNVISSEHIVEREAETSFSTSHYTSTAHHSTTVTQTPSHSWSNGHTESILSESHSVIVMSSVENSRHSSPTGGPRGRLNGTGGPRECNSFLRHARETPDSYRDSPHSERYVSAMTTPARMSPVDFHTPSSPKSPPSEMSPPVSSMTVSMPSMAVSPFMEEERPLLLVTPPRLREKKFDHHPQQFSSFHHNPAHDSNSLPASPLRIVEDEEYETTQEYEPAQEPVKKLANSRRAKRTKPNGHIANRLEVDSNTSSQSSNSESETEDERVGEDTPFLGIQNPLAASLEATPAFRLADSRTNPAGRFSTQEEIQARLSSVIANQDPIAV
Chain of Neurogenic locus notch homolog protein 2 (Homo sapiens) (Q04721 whole entry, looked up, canonical isoform): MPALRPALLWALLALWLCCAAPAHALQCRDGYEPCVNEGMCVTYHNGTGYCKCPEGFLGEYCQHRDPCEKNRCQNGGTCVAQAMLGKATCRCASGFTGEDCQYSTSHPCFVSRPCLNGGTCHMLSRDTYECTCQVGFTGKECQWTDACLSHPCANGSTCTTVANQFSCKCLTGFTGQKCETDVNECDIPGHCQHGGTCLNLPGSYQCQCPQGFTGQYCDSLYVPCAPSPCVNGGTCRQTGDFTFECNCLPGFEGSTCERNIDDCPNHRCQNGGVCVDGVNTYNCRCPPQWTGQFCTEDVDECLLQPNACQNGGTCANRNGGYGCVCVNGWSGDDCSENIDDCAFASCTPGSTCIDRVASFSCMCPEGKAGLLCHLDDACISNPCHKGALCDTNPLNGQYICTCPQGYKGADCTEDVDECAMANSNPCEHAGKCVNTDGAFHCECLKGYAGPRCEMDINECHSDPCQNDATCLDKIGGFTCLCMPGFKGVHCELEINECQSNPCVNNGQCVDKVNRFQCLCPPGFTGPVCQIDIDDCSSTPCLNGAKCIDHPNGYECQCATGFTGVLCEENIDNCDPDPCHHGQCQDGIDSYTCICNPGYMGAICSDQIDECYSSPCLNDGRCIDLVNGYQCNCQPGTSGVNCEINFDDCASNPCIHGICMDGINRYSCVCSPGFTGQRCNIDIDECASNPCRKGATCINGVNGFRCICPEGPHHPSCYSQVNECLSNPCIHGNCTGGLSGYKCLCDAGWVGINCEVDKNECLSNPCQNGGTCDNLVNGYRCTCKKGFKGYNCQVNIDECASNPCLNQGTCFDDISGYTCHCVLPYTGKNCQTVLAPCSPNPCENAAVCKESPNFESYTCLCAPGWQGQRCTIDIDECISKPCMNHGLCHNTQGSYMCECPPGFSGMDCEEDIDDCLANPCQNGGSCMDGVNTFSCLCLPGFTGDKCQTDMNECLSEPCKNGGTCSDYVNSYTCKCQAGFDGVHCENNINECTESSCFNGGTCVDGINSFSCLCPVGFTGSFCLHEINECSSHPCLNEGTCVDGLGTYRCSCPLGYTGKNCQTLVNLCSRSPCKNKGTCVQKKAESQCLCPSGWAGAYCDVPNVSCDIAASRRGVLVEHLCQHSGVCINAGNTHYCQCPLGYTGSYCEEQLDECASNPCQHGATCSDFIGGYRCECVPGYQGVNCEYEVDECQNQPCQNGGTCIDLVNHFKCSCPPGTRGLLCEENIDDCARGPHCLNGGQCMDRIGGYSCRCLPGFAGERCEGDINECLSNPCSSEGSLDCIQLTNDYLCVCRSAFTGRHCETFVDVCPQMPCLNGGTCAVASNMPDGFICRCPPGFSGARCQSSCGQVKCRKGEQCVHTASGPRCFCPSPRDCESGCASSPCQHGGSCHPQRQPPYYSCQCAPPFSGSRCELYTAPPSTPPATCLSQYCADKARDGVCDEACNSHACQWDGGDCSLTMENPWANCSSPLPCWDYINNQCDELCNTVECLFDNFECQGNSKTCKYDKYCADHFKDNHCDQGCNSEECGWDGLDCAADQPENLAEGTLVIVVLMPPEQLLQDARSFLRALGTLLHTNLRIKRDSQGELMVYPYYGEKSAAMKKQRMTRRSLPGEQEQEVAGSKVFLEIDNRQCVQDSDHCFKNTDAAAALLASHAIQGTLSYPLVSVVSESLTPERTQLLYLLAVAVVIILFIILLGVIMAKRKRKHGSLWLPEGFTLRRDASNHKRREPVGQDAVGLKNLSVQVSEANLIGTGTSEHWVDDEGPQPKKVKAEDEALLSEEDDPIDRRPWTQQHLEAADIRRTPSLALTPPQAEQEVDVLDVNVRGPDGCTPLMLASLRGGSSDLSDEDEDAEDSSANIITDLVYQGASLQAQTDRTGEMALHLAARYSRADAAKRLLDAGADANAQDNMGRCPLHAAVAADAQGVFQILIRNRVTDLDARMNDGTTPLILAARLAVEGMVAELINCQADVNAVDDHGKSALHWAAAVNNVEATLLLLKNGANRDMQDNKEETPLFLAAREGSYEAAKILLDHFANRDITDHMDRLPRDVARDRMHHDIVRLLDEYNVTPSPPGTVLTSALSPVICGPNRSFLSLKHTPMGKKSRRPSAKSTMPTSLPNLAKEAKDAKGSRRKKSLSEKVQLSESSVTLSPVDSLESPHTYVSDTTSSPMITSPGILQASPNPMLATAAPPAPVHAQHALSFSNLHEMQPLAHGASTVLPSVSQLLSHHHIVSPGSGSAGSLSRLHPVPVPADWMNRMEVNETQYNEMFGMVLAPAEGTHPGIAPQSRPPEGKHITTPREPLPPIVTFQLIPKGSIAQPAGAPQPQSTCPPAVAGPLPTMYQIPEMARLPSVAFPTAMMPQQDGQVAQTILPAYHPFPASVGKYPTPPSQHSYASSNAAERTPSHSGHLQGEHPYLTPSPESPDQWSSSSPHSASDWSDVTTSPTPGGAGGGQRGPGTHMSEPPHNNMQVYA
Chain of Torsin-1A-interacting protein 2 (Homo sapiens) (Q8NFQ8 whole entry, looked up): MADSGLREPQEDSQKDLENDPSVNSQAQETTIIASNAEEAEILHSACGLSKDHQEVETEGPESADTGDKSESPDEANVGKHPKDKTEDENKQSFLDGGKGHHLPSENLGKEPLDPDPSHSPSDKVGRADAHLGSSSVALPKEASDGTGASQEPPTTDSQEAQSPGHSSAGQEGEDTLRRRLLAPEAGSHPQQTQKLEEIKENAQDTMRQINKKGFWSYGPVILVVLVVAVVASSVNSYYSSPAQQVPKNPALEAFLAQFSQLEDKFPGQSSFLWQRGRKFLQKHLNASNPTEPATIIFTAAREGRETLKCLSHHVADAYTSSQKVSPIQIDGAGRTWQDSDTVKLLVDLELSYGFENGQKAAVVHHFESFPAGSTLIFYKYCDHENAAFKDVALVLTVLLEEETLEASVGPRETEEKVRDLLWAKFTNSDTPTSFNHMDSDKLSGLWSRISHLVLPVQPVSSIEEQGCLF

Take `O=C(NN=C1C[C@@H](O)[C@@H](O)[C@@H]2[C@@H]3C(=O)N(Cc4ccccc4)C(=O)[C@@H]3CC[C@H]12)OCc1ccccc1`: the composite z-score in [1] was -0.286; in assay [2] it was 0.897; in assay [3], -0.0996; in assay [4], 0.378; in [5], 0.226; in assay [6] it was -0.153. Further, the composite z-score in [7] is -0.15; in assay [9], 0.122; in [10], 0.0373; in assay [11] it was -0.38; in assay [15] it was -0.845; in assay [17] it was -0.269. The composite z-score was 0.382 in assay [18], 0.577 in [19] and -0.0796 in assay [20]. Further, the z-score in assay [8] was 0.157 (inactive); in assay [12] it was -0.79 (inactive); in [13] it was -0.815 (inactive); in assay [14] it was -1.27 (inactive); in [16], 0.399 (inactive).
With `CC(C)CON=C1C[C@@H](O)[C@@H](O)[C@@H]2[C@@H]3C(=O)N(c4ccc(F)cc4F)C(=O)[C@@H]3CC[C@@H]12`, the composite z-score in [1] is -0.527; in assay [2], 0.118; in assay [3], -0.0502; in [4], 0.345; in [5] it was 0.429; in [6], 0.984. Besides, the composite z-score in assay [7] was 0.557; in [9], 0.283; in [10], -0.0994; in assay [11] it was 0.601; in assay [15] it was 0.956; in assay [17], -0.212. In addition, the composite z-score in [18] is 0.344; in assay [19], 0.898; in [20], -0.026. Besides, the z-score in assay [8] was 0.581 (inactive); in [12], 0.0347 (inactive); in assay [13] it was -0.786 (inactive); in [14] it was -0.733 (inactive); in [16] it was 1.24 (inactive).
Regarding `CCOC(=O)[C@H](Cc1ccccc1)NC(=O)CCC1CC(OC(=O)NCCc2ccc(F)cc2)CC2(CCCC(COC(=O)NCc3cccc(C(F)(F)F)c3)O2)O1` (stereo not given in full), the composite z-score in assay [1] was -0.334; in [2] it was 0.0606; in assay [3], 0.0102; in assay [4], 0.758; in assay [5] it was 1.49; in assay [6], 1.28. Further, the composite z-score is 1.05 in assay [7]; 0.332 in assay [9]; -0.121 in assay [10]; 1.45 in assay [11]; 2.9 in assay [15]; -0.0008 in assay [17]. Moreover, the composite z-score stood at 0.832 in assay [18], 1.11 in [19] and 0.12 in assay [20]. Besides, the z-score in assay [8] was -0.342 (inactive); in assay [12], 0.563 (inactive); in assay [13], 0.106 (inactive); in assay [14], 0.029 (inactive); in assay [16], 0.468 (inactive).
For `COC(=O)[C@@H]1CC[C@H](C)[C@@H](c2ccc(Br)cc2)N1C[C@@H](O)CN=[N+]=[N-]`, the composite z-score in assay [1] is -0.463; in [2], 0.054; in assay [3], -0.116; in assay [4], 0.186; in [5] it was 0.462; in [6], 0.117. The composite z-score in assay [7] was -0.0109; in [9], -0.139; in [10], 0.0881; in assay [11], 0.382; in assay [15] it was 0.147; in [17], -0.0412. In addition, the composite z-score in [18] was 0.162; in [19] it was 0.0511; in [20] it was -0.0902. For the same compound, the z-score in [8] is 0.687 (inactive); in assay [12], -1.44 (inactive); in assay [13], -10.1 (active); in [14], -0.243 (inactive); in assay [16], 0.323 (inactive).
`COc1cccc([C@H](O)Cn2cc(-c3ccc(CON=C(C)C)cc3)nn2)c1`: the composite z-score in [1] was -0.131; in [2], 0.173; in [3] it was -0.0138; in [4] it was 0.0967; in assay [5], -0.193; in [6], -0.486. The composite z-score in [7] was 0.0451; in assay [9], 0.0775; in assay [10], -0.185; in assay [11], 0.0112; in assay [15] it was -0.441; in assay [17] it was -0.0561. The composite z-score in assay [18] is -0.197; in assay [19], -1.27; in [20], 0.0709. Also, the z-score is -0.291 (inactive) in assay [8]; -0.733 (inactive) in [12]; 0.16 (inactive) in [13]; -0.625 (inactive) in [14]; 1.2 (inactive) in assay [16].

These data come from PubChem BioAssay.
